{"source": "the supplement of paper PMC3334620", "note": "The full ranking holds about 33,000 sequences; the median of “E-score (-0.5 to 0.5)” is about -0.04, and the highest 2% start at about 0.36. The full list was thinned out, with the highest values kept by preference."}
{"biological_target": "T1, Hmlalpha2 (UniProt P0CY09)", "T1 sequence": "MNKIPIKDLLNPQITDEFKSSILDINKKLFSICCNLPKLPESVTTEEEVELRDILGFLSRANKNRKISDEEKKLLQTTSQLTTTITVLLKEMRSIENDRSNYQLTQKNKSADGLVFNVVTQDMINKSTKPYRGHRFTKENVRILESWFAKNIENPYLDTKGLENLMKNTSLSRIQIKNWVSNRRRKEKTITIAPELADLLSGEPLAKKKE", "assay": "PBM E-score (8-mer binding enrichment) (E-score (-0.5 to 0.5)); higher = stronger / more preferred TF binding", "details": "protein concentration: 200 nM; construct: GST-full length", "procedure": "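Universal 'all 10-mer' protein binding microarrays (Agilent AMADID 015681) probed with GST-tagged S. cerevisiae TFs (full-length or DBD) made by in vitro transcription/translation (PURExpress), about 100-200 nM. Bound TF was detected with fluorescent anti-GST. Each ungapped 8-mer (which stands for itself and its reverse complement) is scored by the PBM enrichment score (E-score), a modified Wilcoxon-Mann-Whitney statistic from -0.5 to +0.5, computed with the Universal PBM Analysis Suite. Scale: above 0.35 generally sequence-specific binding.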"}
{"sequence": "GCTTACAC", "PBM E-score": 0.362}
{"sequence": "TCATTAGA", "PBM E-score": 0.0985}
{"sequence": "ATAACATC", "PBM E-score": 0.327}
{"sequence": "ATATAGGA", "PBM E-score": 0.0657}
{"sequence": "AATACTCA", "PBM E-score": 0.18}
{"sequence": "AGACACAA", "PBM E-score": 0.172}
{"sequence": "GAACATAA", "PBM E-score": 0.191}
{"sequence": "AACATGCA", "PBM E-score": 0.417}
{"sequence": "ATGACACG", "PBM E-score": 0.404}
{"sequence": "GTTGCGAA", "PBM E-score": 0.0227}
{"sequence": "ATCATGCA", "PBM E-score": -0.0495}
{"sequence": "ACGACATC", "PBM E-score": 0.0415}
{"sequence": "ATTGCGTA", "PBM E-score": 0.296}
{"sequence": "CGAAGATA", "PBM E-score": -0.04}
{"sequence": "AACTACAG", "PBM E-score": 0.0948}
{"sequence": "GAACATGA", "PBM E-score": 0.31}
{"sequence": "ATTTAACC", "PBM E-score": 0.0603}
{"sequence": "ACGCCGAG", "PBM E-score": -0.0454}
{"sequence": "CCATGTAC", "PBM E-score": 0.398}
{"sequence": "CATGTACC", "PBM E-score": 0.287}
{"sequence": "CGGGGAGA", "PBM E-score": -0.256}
{"sequence": "CGCTCTCA", "PBM E-score": -0.165}
{"sequence": "ACGGCCAC", "PBM E-score": -0.128}
{"sequence": "CCCTTGCC", "PBM E-score": -0.285}
{"sequence": "AAATGTAG", "PBM E-score": 0.113}
{"sequence": "AAAGATTC", "PBM E-score": 0.196}
{"sequence": "CGTAAGTC", "PBM E-score": 0.0646}
{"sequence": "ACACGGGG", "PBM E-score": 0.3}
{"sequence": "GATCTTTA", "PBM E-score": 0.131}
{"sequence": "ACGGGACT", "PBM E-score": -0.101}
{"sequence": "ATCTACAA", "PBM E-score": 0.307}
{"sequence": "CCAGGCAG", "PBM E-score": -0.272}
{"sequence": "CGTGTATC", "PBM E-score": 0.332}
{"sequence": "CTGAAAAC", "PBM E-score": 0.1}
{"sequence": "TATCCTAA", "PBM E-score": 0.00317}
{"sequence": "GACGTGAA", "PBM E-score": -0.0003}
{"sequence": "AGAAAGTG", "PBM E-score": -0.223}
{"sequence": "AGAGGTGA", "PBM E-score": -0.0117}
{"sequence": "GAACCACA", "PBM E-score": 0.0162}
{"sequence": "ATGTTAGC", "PBM E-score": 0.342}
{"sequence": "CGAAAGAA", "PBM E-score": -0.0556}
{"sequence": "CCATGTTA", "PBM E-score": 0.458}
{"sequence": "ATTGATGG", "PBM E-score": 0.08}
{"sequence": "TCTTAACA", "PBM E-score": 0.404}
{"sequence": "CATGTCAG", "PBM E-score": 0.314}
{"sequence": "AGGGGTTG", "PBM E-score": -0.253}
{"sequence": "AAAACAGA", "PBM E-score": 0.137}
{"sequence": "TCGTGTCA", "PBM E-score": 0.395}
{"sequence": "AATACGTG", "PBM E-score": 0.383}
{"sequence": "TATTAATA", "PBM E-score": 0.173}
{"sequence": "ACACCCAT", "PBM E-score": -0.0488}
{"sequence": "AGACATGA", "PBM E-score": 0.275}
{"sequence": "CTGTATTC", "PBM E-score": 0.255}
{"sequence": "GCATGATA", "PBM E-score": 0.116}
{"sequence": "ATATACAC", "PBM E-score": 0.422}
{"sequence": "ATATCTCG", "PBM E-score": -0.151}
{"sequence": "GATTAAGA", "PBM E-score": 0.0797}
{"sequence": "GCATAACA", "PBM E-score": 0.307}
{"sequence": "GACATGTA", "PBM E-score": 0.423}
{"sequence": "GCATGTGA", "PBM E-score": 0.263}
{"sequence": "AAGTGTAA", "PBM E-score": 0.156}
{"sequence": "AGCTAACG", "PBM E-score": 0.117}
{"sequence": "TTGTCAAA", "PBM E-score": 0.262}
{"sequence": "CAACGGAG", "PBM E-score": -0.12}
{"sequence": "TCAACACA", "PBM E-score": 0.43}
{"sequence": "AGTGTTGA", "PBM E-score": 0.238}
{"sequence": "CTCAGAAG", "PBM E-score": -0.215}
{"sequence": "ACATGCTC", "PBM E-score": 0.388}
{"sequence": "CCATGTGA", "PBM E-score": 0.184}
{"sequence": "GGTCGACC", "PBM E-score": -0.0813}
{"sequence": "GCAGTTTA", "PBM E-score": 0.00455}
{"sequence": "ACACGCGC", "PBM E-score": 0.304}
{"sequence": "ACGTAGAT", "PBM E-score": 0.267}
{"sequence": "CGAGATCG", "PBM E-score": -0.0661}
{"sequence": "GATTAACA", "PBM E-score": 0.413}
{"sequence": "AGCGGCTA", "PBM E-score": -0.0688}
{"sequence": "AATATTAT", "PBM E-score": 0.189}
{"sequence": "AGCGTGTA", "PBM E-score": 0.472}
{"sequence": "CGAGGGTA", "PBM E-score": -0.233}
{"sequence": "ATTACAGC", "PBM E-score": 0.141}
{"sequence": "CGAATACC", "PBM E-score": -0.0493}
{"sequence": "TCTTACAA", "PBM E-score": 0.229}
{"sequence": "AGCCCTAA", "PBM E-score": 0.00565}
{"sequence": "ATACATAG", "PBM E-score": 0.415}
{"sequence": "CTGTACAG", "PBM E-score": 0.0499}
{"sequence": "AATCGTGT", "PBM E-score": 0.406}
{"sequence": "CATACATA", "PBM E-score": 0.329}
{"sequence": "ATAATACG", "PBM E-score": 0.239}
{"sequence": "CATCGACA", "PBM E-score": -0.0243}
{"sequence": "ACACTACT", "PBM E-score": 0.105}
{"sequence": "CAACATGC", "PBM E-score": 0.398}
{"sequence": "ATTGTAAC", "PBM E-score": 0.221}
{"sequence": "TTTCAAAA", "PBM E-score": 0.17}
{"sequence": "CATCTACA", "PBM E-score": 0.338}
{"sequence": "CAACAAGA", "PBM E-score": 0.225}
{"sequence": "AATACAAA", "PBM E-score": 0.363}
{"sequence": "CCTGTTAA", "PBM E-score": 0.288}
{"sequence": "TATGTTGA", "PBM E-score": 0.364}
{"sequence": "GTAAACAC", "PBM E-score": 0.416}
{"sequence": "AGGGTGTA", "PBM E-score": 0.186}
{"sequence": "CACGTTGG", "PBM E-score": 0.109}
{"sequence": "GAATTAGC", "PBM E-score": -0.0766}
{"sequence": "GCGCGTTA", "PBM E-score": 0.372}
{"sequence": "GCTTTAAA", "PBM E-score": 0.095}
{"sequence": "GTTGCGTA", "PBM E-score": 0.378}
{"sequence": "ACGATTTA", "PBM E-score": 0.244}
{"sequence": "ATGTACTA", "PBM E-score": 0.397}
{"sequence": "AACATGTC", "PBM E-score": 0.333}
{"sequence": "AAGAGCGA", "PBM E-score": -0.2}
{"sequence": "AATCATGG", "PBM E-score": 0.0457}
{"sequence": "CACATGTA", "PBM E-score": 0.416}
{"sequence": "TCTGTACA", "PBM E-score": 0.258}
{"sequence": "AGATTACA", "PBM E-score": 0.411}
{"sequence": "GCGACCAA", "PBM E-score": -0.0947}
{"sequence": "ATGTTTAA", "PBM E-score": 0.387}
{"sequence": "GACACATA", "PBM E-score": 0.26}
{"sequence": "CAGAGCTC", "PBM E-score": -0.142}
{"sequence": "AACGCGTG", "PBM E-score": 0.336}
{"sequence": "AGCATTGC", "PBM E-score": 0.0222}
{"sequence": "AACTACAA", "PBM E-score": 0.242}
{"sequence": "CTCGTAAG", "PBM E-score": 0.172}
{"sequence": "GGTTTAGA", "PBM E-score": -0.168}
{"sequence": "GTTACAAA", "PBM E-score": 0.303}
{"sequence": "ATTACGCC", "PBM E-score": 0.187}
{"sequence": "CCGCGGCC", "PBM E-score": -0.192}
{"sequence": "CATGTGAC", "PBM E-score": 0.19}
{"sequence": "CGGGAGCC", "PBM E-score": -0.33}
{"sequence": "AGCATAGC", "PBM E-score": 0.0169}
{"sequence": "CAAGAATG", "PBM E-score": -0.0486}
{"sequence": "AGATTTGC", "PBM E-score": -0.0168}
{"sequence": "TAATTACA", "PBM E-score": 0.462}
{"sequence": "ACATACCA", "PBM E-score": 0.227}
{"sequence": "ACTAACAC", "PBM E-score": 0.293}
{"sequence": "ACGACATA", "PBM E-score": 0.134}
{"sequence": "CCCATGTA", "PBM E-score": 0.447}
{"sequence": "CAGGAGCA", "PBM E-score": -0.173}
{"sequence": "CTAGACGA", "PBM E-score": -0.137}
{"sequence": "ACGCGTAC", "PBM E-score": 0.345}
{"sequence": "ATGCGTAA", "PBM E-score": 0.375}
{"sequence": "TCCTACCA", "PBM E-score": -0.318}
{"sequence": "CCTATGTC", "PBM E-score": 0.0957}
{"sequence": "ACGTGTAA", "PBM E-score": 0.482}
{"sequence": "GGTGTTTA", "PBM E-score": 0.112}
{"sequence": "CCTTAAAC", "PBM E-score": -0.15}
{"sequence": "ATGTTGTA", "PBM E-score": 0.406}
{"sequence": "ACCATGCT", "PBM E-score": 0.0386}
{"sequence": "CATGTCGG", "PBM E-score": 0.265}
{"sequence": "GCGCGAAA", "PBM E-score": 0.189}
{"sequence": "GCTTGTAA", "PBM E-score": 0.411}
{"sequence": "GTTTGGCA", "PBM E-score": -0.0431}
{"sequence": "GAGGGAAC", "PBM E-score": -0.165}
{"sequence": "GTTATGCA", "PBM E-score": 0.00491}
{"sequence": "CCGTTAAA", "PBM E-score": 0.125}
{"sequence": "CGTGTTAG", "PBM E-score": 0.431}
{"sequence": "CTGTTTTC", "PBM E-score": 0.036}
{"sequence": "GTGTTAAA", "PBM E-score": 0.462}
{"sequence": "CAAACCCG", "PBM E-score": -0.0693}
{"sequence": "AAGGAGCA", "PBM E-score": -0.237}
{"sequence": "ACGTAAAC", "PBM E-score": 0.295}
{"sequence": "CCACACAC", "PBM E-score": 0.0345}
{"sequence": "CTTGTTCC", "PBM E-score": -0.0361}
{"sequence": "ATTCAACA", "PBM E-score": 0.352}
{"sequence": "TGTATAAA", "PBM E-score": 0.342}
{"sequence": "ATACGTAC", "PBM E-score": 0.242}
{"sequence": "GACATGGA", "PBM E-score": 0.263}
{"sequence": "AAGTAAAG", "PBM E-score": 0.0486}
{"sequence": "GCACACAA", "PBM E-score": 0.155}
{"sequence": "AACACGAA", "PBM E-score": 0.386}
{"sequence": "ATCTGTGG", "PBM E-score": -0.267}
{"sequence": "ACTTTGAC", "PBM E-score": 0.231}
{"sequence": "GGCCACCC", "PBM E-score": -0.351}
{"sequence": "TAACACGA", "PBM E-score": 0.469}
